According to PubChem BioAssay AID1159580 (chemical genetic matrix, 2015):
Where “and” joins values, the source holds several entries; their conditions need not be identical. Equal values may be shown once. The campaign covered roughly 5,500 compounds. About 2,000 (36%) were called active. Another 18% or so got no clear call; they are omitted. Rule as the data show it: active = normalized growth mostly below about 0.91 (no sharp cut-off); inconclusive = no clear call, values can overlap the other calls; inactive = mostly above about 0.92. Some of the results follow.

Experiment: chemical genetic growth profiling, strain panel (AID 1159580);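 also: tested at 20 µM; growth read once vehicle control cultures reached saturation at 30 °C; 1 = growth at the plate median or of vehicle wells; lower values mean less growth of the strain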
Settings: S. cerevisiae deletion strains, growth OD

Measured: normalized growth

O=C(O)c1cc(=O)c(O)c2c(O)c(O)ccc2c1
inactive: locus YAL013W, strain DEP1, hits give low values 1 | locus YAL021C, strain ccr4, hits give low values 1.02 | locus YAL026C, strain drs2, hits give low values 0.993 | locus YAL030W, strain snc1, hits give low values 1 | locus YBL061C, strain skt5, hits give low values 0.998 | locus YBR009C, strain hhf1, hits give low values 0.989 | locus YBR021W, strain FUR4, hits give low values 0.991 | locus YBR023C, strain chs3, hits give low values 1 | locus YBR171W, strain sec66, hits give low values 0.985 | locus YBR229C, strain ROT2, hits give low values 1.01 | locus YBR231C, strain swc5, hits give low values 0.988 | locus YBR279W, strain paf1, hits give low values 0.993 | locus YCL011C, strain gbp2, hits give low values 0.996 | locus YCL016C, strain dcc1, hits give low values 1 | locus YCL029C, strain bik1, hits give low values 1.02 | locus YCL061C, strain MRC1, hits give low values 0.993 | locus YCL069W, strain vba3, hits give low values 0.998 | locus YCR088W, strain abp1, hits give low values 0.99 | locus YDL005C, strain med2, hits give low values 0.997 | locus YDL035C, strain GPR1, hits give low values 1 | locus YDL040C, strain nat1, hits give low values 1.01 | locus YDL074C, strain BRE1, hits give low values 0.995 | locus YDL101C, strain DUN1, hits give low values 1.01 | locus YDL134C, strain PPH21, hits give low values 1 | locus YDL185W, strain tfp1, hits give low values 0.998 | locus YDL192W, strain arf1, hits give low values 1.01 | locus YDR001C, strain nth1, hits give low values 0.997 | locus YDR069C, strain doa4, hits give low values 0.974 | locus YDR101C, strain arx1, hits give low values 1.02 | locus YDR137W, strain rgp1, hits give low values 0.907 | locus YDR150W, strain NUM1, hits give low values 1 | locus YDR159W, strain sac3, hits give low values 0.969 | locus YDR162C, strain NBP2, hits give low values 0.979 | locus YDR195W, strain ref2 0.957 | locus YDR297W, strain sur2, hits give low values 0.997 | locus YDR318W, strain mcm21, hits give low values 1.05 | locus YDR334W, strain swr1, hits give low values 0.984 | locus YDR335W, strain msn5, hits give low values 0.996 | locus YDR388W, hits give low values 1.03 | locus YDR392W, strain spt3, hits give low values 0.997 | locus YDR502C, strain sam2, hits give low values 1.02 | locus YEL003W, strain gim4, hits give low values 0.999 | locus YEL037C, strain rad23, hits give low values 1 | locus YEL061C, strain CIN8 (second series), hits give low values 1 | locus YEL061C, strain CIN8, hits give low values 1 | locus YER015W, strain faa2, hits give low values 0.989 | locus YER016W, strain bim1, hits give low values 0.999 | locus YER110C, hits give low values 1.03 | locus YER111C, strain swi4, hits give low values 0.986 | locus YER155C, strain BEM2 (second series), hits give low values 1.01 | locus YER155C, strain BEM2, hits give low values 1.02 | locus YER167W, strain BCK2, hits give low values 1.03 | locus YFR010W, strain ubp6, hits give low values 0.986 | locus YGL078C, strain dbp3, hits give low values 1.01 | locus YGL086W, strain mad1, hits give low values 1.02 | locus YGL167C, strain pmr1, hits give low values 1 | locus YGL173C, strain kem1, hits give low values 1 | locus YGL227W, strain vid30, hits give low values 0.979 | locus YGL240W, strain doc1, hits give low values 0.994 | locus YGL248W, strain PDE1, hits give low values 1 | locus YGL253W, strain hxk2, hits give low values 0.999 | locus YGR078C, strain PAC10, hits give low values 0.969 | locus YGR135W, strain pre9, hits give low values 0.993 | locus YGR229C, strain SMI1, hits give low values 0.977 | locus YGR252W, strain gcn5, hits give low values 1.03 | locus YHR013C, strain ard1, hits give low values 0.975 | locus YHR027C, strain rpn1, hits give low values 0.998 | locus YHR030C, strain SLT2, hits give low values 1.01 and 0.987 | locus YHR079C, strain IRE1 (second series), hits give low values 1.02 | locus YHR079C, strain IRE1, hits give low values 0.99 | locus YHR094C, strain hxt1, hits give low values 1.02 | locus YHR129C, strain ARP1, hits give low values 1.01 | locus YHR142W, strain chs7, hits give low values 1.02 | locus YHR200W, strain rpn10, hits give low values 1.03 | locus YIL066C, strain RNR3, hits give low values 1.03 | locus YIL073C, strain SPO22, hits give low values 1.14 | locus YIL125W, strain kgd1, hits give low values 1.01 | locus YIR030C, strain dcg1, hits give low values 1.03 | locus YJL092W, strain hpr5, hits give low values 0.998 | locus YJL095W, strain BCK1 (second series), hits give low values 1 | locus YJL095W, strain BCK1, hits give low values 0.999 and 0.991 | locus YJL115W, strain asf1, hits give low values 0.99 | locus YJL129C, strain trk1, hits give low values 1.04 | locus YJL134W, strain LCB3, hits give low values 1 | locus YJL154C, strain vps35, hits give low values 1 | locus YJL164C, strain tpk1, hits give low values 0.985 | locus YJL166W, strain qcr8, hits give low values 1 | locus YJL168C, strain set2, hits give low values 1.01 | locus YJL187C, strain SWE1 (second series), hits give low values 0.994 | locus YJL187C, strain SWE1, hits give low values 0.995 | locus YJR043C, strain POL32, hits give low values 1.04 | locus YJR066W, strain TOR1, hits give low values 0.892
